Pol eta inh = qHTS for Inhibitors of Polymerase Eta; DNA polymerase eta (Homo sapiens), Q9Y253; recombinant Pol eta, fluorescent DNA replication assay; Potency, µM (highest dose often 114 µM), for the others: at the highest dose activity change, negative = inhibition, actives largely listed as inhibitors; actives 1.2% (n = 390,000); further: on the % scale 0 is the no-effect control and ±100 the full control effect
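Pol eta at 10 nM preincubated with compounds 15 min at room temperature; reaction started with fluorescent substrate (50 nM final) and read kinetically at 0 and 10 min.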
WRN helicase inh = qHTS for Inhibitors of WRN Helicase | Bifunctional 3'-5' exonuclease/ATP-dependent helicase WRN (Homo sapiens), Q14191 | WRN helicase unwinding, fluorescent forked duplex, kinetic | Potency, µM (doses to about 114 µM), for inactives: at the highest dose activity change, negative = inhibition, usual class: inhibitors | actives 0.46% (n = 360,000) | AID 651768, 2012; further: on the % scale 0 is the no-effect control and ±100 the full control effect; nearly all actives have a fitted effect of over 55% in size
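Kinetic fluorescence helicase assay: unwinding of a quenched forked DNA duplex (100 nM final) with 2 mM ATP final raises red fluorescence (525/598 nm). Compounds sat 15 min at room temperature with 20 nM WRN beforehand.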
POLB inh = qHTS Assay for Inhibitors of DNA Polymerase Beta | P06746 | Pol beta primer extension/strand displacement, fluorescence kinetic | Potency, µM (series often up to 114 µM), inactives show top-dose activity change, negative = inhibition, most hits filed as inhibitors | actives 1.3% (n = 340,000); further: on the % scale 0 is the no-effect control and ±100 the full control effect
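Pol beta (10 nM) was preincubated with compound for 15 min at room temperature. The reaction was then started with 50 nM substrate and read immediately and after a further 10 min at room temperature.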
POLI inh = qHTS for Inhibitors of Polymerase Iota. Pol iota fluorescent replication assay, 10 min. Potency, µM (titrated, usually from 115 µM), for the others: top-dose activity, negative = inhibition, most hits filed as inhibitors. actives 1% (n = 390,000)
Target sequence (Q9UNA4 whole entry, looked up): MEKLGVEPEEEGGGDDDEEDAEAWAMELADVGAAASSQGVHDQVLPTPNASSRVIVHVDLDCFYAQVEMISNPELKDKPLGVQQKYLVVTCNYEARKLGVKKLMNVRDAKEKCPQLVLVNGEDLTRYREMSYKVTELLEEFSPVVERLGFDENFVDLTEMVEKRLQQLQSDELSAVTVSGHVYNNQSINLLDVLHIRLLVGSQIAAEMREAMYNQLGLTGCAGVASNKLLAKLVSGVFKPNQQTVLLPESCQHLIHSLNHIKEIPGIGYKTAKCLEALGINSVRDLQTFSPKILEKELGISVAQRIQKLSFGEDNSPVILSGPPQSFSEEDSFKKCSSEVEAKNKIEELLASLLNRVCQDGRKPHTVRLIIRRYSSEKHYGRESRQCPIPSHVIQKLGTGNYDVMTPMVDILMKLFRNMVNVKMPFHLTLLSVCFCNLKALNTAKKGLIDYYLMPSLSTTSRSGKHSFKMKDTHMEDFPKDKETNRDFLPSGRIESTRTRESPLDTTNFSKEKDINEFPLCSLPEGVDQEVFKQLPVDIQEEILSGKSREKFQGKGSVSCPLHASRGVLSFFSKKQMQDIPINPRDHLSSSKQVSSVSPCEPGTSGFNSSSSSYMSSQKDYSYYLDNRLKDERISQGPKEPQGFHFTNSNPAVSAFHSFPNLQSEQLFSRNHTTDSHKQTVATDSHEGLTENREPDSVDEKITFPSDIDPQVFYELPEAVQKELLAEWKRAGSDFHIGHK
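Pol iota at 10 nM preincubated 15 min with compounds at room temperature; reaction started with fluorescent substrate, 50 nM final. Fluorescence read kinetically at 0 and 10 min; buffer-only wells as negative control.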
FEN1 inh = qHTS Assay for the Inhibitors of Human Flap endonuclease 1 (FEN1); Recombinant FEN1 flap cleavage, fluorescence, 15 min; Potency, µM (highest dose often 114 µM), without a hit: at the highest dose activity change, negative = inhibition, actives largely listed as inhibitors; P39748; actives 0.35% (n = 390,000); further: on the % scale 0 is the no-effect control and ±100 the full control effect; nearly all actives have a fitted effect of over 65% in size
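With each library titrated from low to high concentration, compounds met 10 nM FEN1 for 15 min at room temperature before 50 nM substrate was added; readings at 0 and 15 min fed four-parameter Hill curve fits.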
Pol kappa inh = qHTS for Inhibitors of Polymerase Kappa; DNA polymerase kappa (Homo sapiens), Q9UBT6; purified Pol kappa, fluorescent DNA synthesis assay, 10 min; Potency, µM (highest dose often 107 µM), for inactives: top-dose activity, negative = inhibition, actives largely listed as inhibitors; actives 0.53% (n = 400,000); AID 588579, 2011; further: on the % scale 0 is the no-effect control and ±100 the full control effect
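Readout: fluorescence, taken kinetically at 0 and 10 min. Conditions: 10 nM Pol kappa, 15 min RT compound preincubation, 50 nM substrate final. Controls: enzyme-free buffer wells.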
An asterisk follows results filed as active; ? = inconclusive; . = no result shown; ! = a repeat was not active; [ ] = another dose, or the depositor's remark. Hits are enriched below; roughly 2.4% of the tested compounds scored in any of these assays. The call rests on the fitted dose curve; in most records, active means well fitted curve in the direction sought with a large enough effect; inconclusive means small, poorly fitted or top-dose-only effect, or another doubt; inactive means no such curve, though single readings can be large; an effect the other way counts as inactive or inconclusive. Potency means the concentration at half of the fitted maximal effect.

SMILES | Pol eta inh | WRN helicase inh | POLB inh | POLI inh | FEN1 inh | Pol kappa inh
COc1ccc2oc(=O)c(-c3nc4ccc(C)cc4[nH]3)cc2c1 | -11% | . | -19% | 18% | 1% | -3%[60.1 µM]
O=C1CCc2cc(S(=O)(=O)NC3CCCCC3)cc3c2N1CC3 | ? | -20% | . | 50µM* | 22% | -1%
CCN1CCN(c2cc(C)c3cc(NC(=O)c4ccc(OC)c(OC)c4)ccc3n2)CC1 | ? | -30% | 8.9µM* | ? | ? | ?
O=c1cc(CSc2nnnn2-c2ccccc2)nc2scc(-c3ccccc3)n12 | -14% | -12% | 25µM* | ? | -5% | ?
O=Cc1cccn1-c1c(C(=O)O)cnn1-c1ccccc1 | -8% | -2% | 2% | 36% | 17% | -7%
Cc1nc2ccccc2nc1-c1csc(-c2ccccc2)n1 | . | . | . | -16% | -8% | -5%
Nc1c(C(=O)Nc2nc3ccccc3s2)sc2nc(-c3cccs3)ccc12 | 89µM* | ? | -123% | 32µM* | -29% | ?
NCCC(=O)N[C@H](Cc1cnc[nH]1)C(=O)O | . | . | . | . | . | -8%[60.1 µM]
COC(=O)c1ccc(CC(=O)c2c(C)cc(O)cc2O)o1 | ? | ? | ? | ? | ? | 25µM*
Cc1ccc2c(c1)c(=O)c1ccccc1n2CCCC(=O)Nc1cc(Cl)ccc1C | 79µM* | . | ? | -16% | 30% | 2%
COc1cccc2oc(-c3ccc(O)cc3)cc(=O)c12 | . | . | . | . | . | -5%[19.4 µM]
COCC(=O)N1CCC2(CCN(Cc3ccccc3)CC2)CC1 | . | . | . | . | . | -1%[60.1 µM]
O=C(/C=C/c1ccco1)Nc1ccc(F)cc1 | . | . | 32µM* | ? | -4% | -2%[60.1 µM]
Cc1c(CCC(=O)O)c(=O)oc2cc(OCc3ccccc3Br)ccc12 | -14% | ? | 50µM* | -25% | -31% | -19%
C[n+]1ccc(/C=C/c2ccc(Br)cc2)cc1 | -25% | -16% | -31% | ? | -11% | 89µM*
O=C(O)Cn1cc(/C=C/[N+](=O)[O-])c2ccccc21 | 45µM* | -5%[11.6 µM] | 6% | 28µM* | 4% | -21%
CCc1ccccc1NS(=O)(=O)c1ccc2[nH]cc(C(=O)NCc3ccco3)c(=O)c2c1 | 11% | 2%[57.1 µM] | 42% | 24% | 3% | 0%
O=C(Nc1cccc(-c2cn3cccnc3n2)c1)c1ccc(Br)o1 | -7% | -8%[57.1 µM] | 1% | 79µM* | -22% | ?
Cc1noc(/C=C/c2ccco2)c1S(=O)(=O)N1CCC(C(=O)N2CCc3ccccc3C2)CC1 | ? | -22% | -111% | 45µM* | 3% | -35%
O=C(CN1C(=O)S/C(=C\c2ccccc2)C1=O)Nc1cc([N+](=O)[O-])ccc1O | 79µM* | -1%[11.6 µM] | -1% | -21% | 1% | 0%
Cn1nnc(NC(=O)/C=C/c2ccco2)n1 | -11% | 12% | 2% | 50% | 9% | 1%
CC(CC(=O)NCc1ccc(Cl)cc1)CC1=NS(=O)(=O)c2ccccc2N1 (stereo not given) | -9% | . | -24% | 10% | 0% | 5%[60.1 µM]
NC(=O)c1ccsc1NC(=O)c1ccc2c(c1)CCCC2 | -19% | 0% | -7% | 3% | -10% | 3%
O=C(NCC(c1cccnc1)N1CCN(Cc2ccccc2)CC1)C(=O)Nc1cccc(F)c1 (stereo not given) | -9% | . | 7% | -15% | 19% | -2%
CCC(=O)N1c2ccccc2CC1C(=O)NCCN1CCN(c2cc(Cl)ccc2C)CC1 (stereo not given) | -7% | . | -20% | -3% | -3% | -8%[60.1 µM]
SMILES | Pol eta inh | WRN helicase inh | POLB inh | POLI inh | FEN1 inh | Pol kappa inh
N#Cc1nc(-c2ccccc2)cc(-c2ccccc2)n1 | . | . | . | -10% | 13% | -9%
COc1ccc2c3c(c(=O)oc2c1)C1O[C@](CCCCN2C(=O)c4ccccc4C2=O)(Cc2cc(OC)c(OC)cc21)O3 | . | . | -25%[22.9 µM] | . | . | .
Cc1sc2ncnc(NCc3ccco3)c2c1C | ? | -25%[57.1 µM] | 45µM* | ? | -6% | -28%
Cc1ccc(/C=C2\C(=N)N3N=C(CC(=O)N4CCOCC4)SC3=NC2=O)o1 | 28µM* | -34% | ? | ? | 13% | ?
O=[N+]([O-])c1ccc(O)c(Nc2ncnc3ccc(Br)cc23)c1 | -11% | -17% | ? | 30% | ? | -13%
COc1ccc(Cn2cc3c(-c4ccc(F)cc4)nnc-3c3cc(OC)c(OC)cc32)cc1 | -14% | 40% | 79µM* | -13% | ? | -4%
CCCC[C@@H]1CCCO[C@@](C(=O)NCc2ccc(S(C)(=O)=O)cc2)(C(F)(F)F)C1 | . | . | . | -2% | -25% | -9%
CCc1ccc(NCCC(=O)c2ccc(Cl)cc2)cc1 | 4% | -2% | 26% | 4% | -4% | -1%
CCCCCCNc1ccc(/C=C/c2ccnc3ccccc23)cc1 | . | . | . | 8% | -17% | -22%
C[N+]1(CC(=O)c2ccc3c(c2)CCCC3)CCOCC1 | . | . | . | 35% | -21% | 6%
COCCn1nnnc1C(c1cc2cc(OC)c(OC)cc2[nH]c1=O)N1CCN(c2ccc(O)cc2)CC1 (stereo not given) | -9% | ? | -3% | 45µM* | -11% | -27%
C/C(=C\c1ccc(C(=O)O)cc1)c1ccc2c(c1)C(C)(C)CCC2(C)C | ? | 1% | ? | 32µM*! | -16% | ?
Cc1ccc(Nc2nnc(SCC(=O)NCc3ccco3)s2)cc1 | ? | -16% | 10µM* | -21% | -2% | ?
c1ccc(-c2csc(Nc3ccc4c(c3)OCO4)n2)cc1 | . | 0% | . | . | . | .
Cc1ccc(S(=O)(=O)n2ccc3c(OCCOCCSCC(NC(=O)OC(C)(C)C)C(=O)O)cccc32)cc1 (stereo not given) | ? | -27% | 71µM* | 28µM* | -3% | ?
NC(=O)CSC1=N/C(=C\c2ccco2)C(=O)N1c1ccc(OC(F)F)cc1 | 32% | -10%[11.6 µM] | -23% | 35µM* | -9% | ?
Nc1nc(SCc2ccc([N+](=O)[O-])cc2)c2ncn([C@@H]3O[C@H](CO)[C@H](O)[C@H]3O)c2n1 | 0%[57.1 µM] | . | -3%[57.1 µM] | -6%[58.9 µM] | . | .
COc1ccc(Cl)cc1NC(=O)c1cc2c(=O)n3ccccc3nc2s1 | . | . | 7.1µM* | -25% | ? | -7%
Cc1ccnc2ccc(N)cc12 | . | . | . | 93% | -7% | -3%

Compound activity: PubChem, National Center for Advancing Translational Sciences (NCATS)
